Assay results published in the supplement of paper PMC10849652.
Targets with a hit are over-represented here; the source holds about 7,900 in all. About 0.6% of all pairs of compound and target were hits. Unmarked numbers belong to inactive results.

Assays:
Assay in all cases: log2 fold change, soluble protein after heating vs DMSO (PISA); higher = thermal stabilisation; K562 cells, 10 uM, 30 min; active = over 0.2 and 3.5 SD of the protein, either way, in both replicates (recomputed)
[1] = compound: NC(=O)Nc1cc(-c2cccc(F)c2)sc1C(=O)N[C@H]1CCCNC1
Outline: (§1)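 Values are thermal stability changes relative to control samples and are taken from duplicates. They are stated as log2 fold changes. Before quantification by TMTpro 16plex LC-MS/MS with equalised channel sums, K562 cells at 2×10^6 cells/mL were treated with 10 μM compound for 30 min, heated in aliquots for 3 min across 48°C-58°C, pooled, extracted in PBS with 0.5% NP-40 at 4°C, and centrifuged at 21,000xg for 90 min to give the soluble supernatant.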

[2] = compound: NC(=O)c1cnc(N[C@@H]2CCCC[C@@H]2N)nc1Nc1cccc(-n2nccn2)c1
Outline: as §1

[3] = compound: NC1(c2ccc(-c3nc4ccn5c(=O)[nH]nc5c4cc3-c3ccccc3)cc2)CCC1
Outline: as §1

[4] = compound: NCC(=O)Nc1ccc(-n2nc(C(F)(F)F)cc2-c2ccc3c(ccc4ccccc43)c2)cc1
Outline: as §1

entinostat = compound: Nc1ccccc1NC(=O)c1ccc(CNC(=O)OCc2cccnc2)cc1 [entinostat]
Outline: as §1

vorinostat = compound: O=C(CCCCCCC(=O)Nc1ccccc1)NO [vorinostat]
Outline: as §1

silmitasertib = compound: O=C(O)c1ccc2c(c1)nc(Nc1cccc(Cl)c1)c1ccncc12 [silmitasertib]
Outline: as §1

[5] = compound: O=C1NC(=O)C(c2cnc3ccccn23)=C1c1cn2c3c(cc(F)cc13)CN(C(=O)N1CCCCC1)CC2
Outline: as §1

citarinostat = compound: O=C(CCCCCCNC(=O)c1cnc(N(c2ccccc2)c2ccccc2Cl)nc1)NO [citarinostat]
Outline: as §1

[6] = compound: c1cc(OCCN2CCCCC2)cc(-c2n[nH]c3ccc(-c4nnc[nH]4)cc23)c1
Outline: as §1

Sequence of UniProt Q9H6N6 (Q9H6N6 whole entry, looked up): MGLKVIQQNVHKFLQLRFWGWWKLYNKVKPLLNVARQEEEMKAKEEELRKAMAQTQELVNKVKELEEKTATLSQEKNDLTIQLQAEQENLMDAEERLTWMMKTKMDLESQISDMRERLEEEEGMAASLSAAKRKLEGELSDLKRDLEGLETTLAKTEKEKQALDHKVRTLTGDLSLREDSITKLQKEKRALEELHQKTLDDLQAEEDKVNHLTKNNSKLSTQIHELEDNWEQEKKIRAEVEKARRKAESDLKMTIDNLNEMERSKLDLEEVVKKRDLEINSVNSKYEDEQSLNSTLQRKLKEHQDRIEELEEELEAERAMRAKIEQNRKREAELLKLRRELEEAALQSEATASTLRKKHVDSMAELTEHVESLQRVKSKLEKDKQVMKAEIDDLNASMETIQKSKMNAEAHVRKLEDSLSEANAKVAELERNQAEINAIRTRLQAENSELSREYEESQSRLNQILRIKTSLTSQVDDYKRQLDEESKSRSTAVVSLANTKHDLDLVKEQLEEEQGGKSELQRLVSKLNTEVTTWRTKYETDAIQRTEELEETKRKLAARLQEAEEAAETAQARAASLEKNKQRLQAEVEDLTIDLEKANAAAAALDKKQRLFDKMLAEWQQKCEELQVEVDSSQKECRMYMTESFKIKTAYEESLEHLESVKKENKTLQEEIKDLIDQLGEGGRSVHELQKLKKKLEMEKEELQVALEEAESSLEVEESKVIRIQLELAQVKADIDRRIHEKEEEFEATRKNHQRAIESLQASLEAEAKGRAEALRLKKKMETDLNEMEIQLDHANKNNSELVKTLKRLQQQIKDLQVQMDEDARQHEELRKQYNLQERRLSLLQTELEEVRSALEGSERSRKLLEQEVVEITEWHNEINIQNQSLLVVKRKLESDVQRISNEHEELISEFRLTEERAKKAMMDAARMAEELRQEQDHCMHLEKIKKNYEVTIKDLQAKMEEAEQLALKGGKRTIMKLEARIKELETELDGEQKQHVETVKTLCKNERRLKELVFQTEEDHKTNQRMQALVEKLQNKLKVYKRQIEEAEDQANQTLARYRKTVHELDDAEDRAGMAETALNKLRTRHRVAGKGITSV
Sequence of UniProt Q9Y605 (Q9Y605 whole entry, looked up): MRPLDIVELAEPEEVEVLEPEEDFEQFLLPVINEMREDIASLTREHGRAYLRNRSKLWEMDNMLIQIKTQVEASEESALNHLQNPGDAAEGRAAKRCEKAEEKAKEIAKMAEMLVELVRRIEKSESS
Sequence of UniProt Q9ULX3 (Q9ULX3 whole entry, looked up): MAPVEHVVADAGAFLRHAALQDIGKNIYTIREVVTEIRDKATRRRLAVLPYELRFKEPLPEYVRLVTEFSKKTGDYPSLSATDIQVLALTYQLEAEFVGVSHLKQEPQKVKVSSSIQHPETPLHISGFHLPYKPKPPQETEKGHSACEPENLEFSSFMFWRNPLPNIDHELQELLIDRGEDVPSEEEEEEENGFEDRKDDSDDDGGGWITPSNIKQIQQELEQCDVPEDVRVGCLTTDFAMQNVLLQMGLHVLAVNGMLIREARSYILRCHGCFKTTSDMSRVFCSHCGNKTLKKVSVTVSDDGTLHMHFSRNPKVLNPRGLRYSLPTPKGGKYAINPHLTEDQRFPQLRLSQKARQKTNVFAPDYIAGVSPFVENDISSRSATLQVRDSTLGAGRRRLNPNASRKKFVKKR
Sequence of UniProt O75607 (O75607 whole entry, looked up): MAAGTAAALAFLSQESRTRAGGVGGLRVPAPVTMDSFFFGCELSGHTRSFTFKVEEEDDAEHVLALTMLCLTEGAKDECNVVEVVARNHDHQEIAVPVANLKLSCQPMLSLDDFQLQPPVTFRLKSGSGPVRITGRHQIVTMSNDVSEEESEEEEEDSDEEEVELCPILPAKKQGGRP
Sequence of UniProt O15460 (O15460 whole entry, looked up): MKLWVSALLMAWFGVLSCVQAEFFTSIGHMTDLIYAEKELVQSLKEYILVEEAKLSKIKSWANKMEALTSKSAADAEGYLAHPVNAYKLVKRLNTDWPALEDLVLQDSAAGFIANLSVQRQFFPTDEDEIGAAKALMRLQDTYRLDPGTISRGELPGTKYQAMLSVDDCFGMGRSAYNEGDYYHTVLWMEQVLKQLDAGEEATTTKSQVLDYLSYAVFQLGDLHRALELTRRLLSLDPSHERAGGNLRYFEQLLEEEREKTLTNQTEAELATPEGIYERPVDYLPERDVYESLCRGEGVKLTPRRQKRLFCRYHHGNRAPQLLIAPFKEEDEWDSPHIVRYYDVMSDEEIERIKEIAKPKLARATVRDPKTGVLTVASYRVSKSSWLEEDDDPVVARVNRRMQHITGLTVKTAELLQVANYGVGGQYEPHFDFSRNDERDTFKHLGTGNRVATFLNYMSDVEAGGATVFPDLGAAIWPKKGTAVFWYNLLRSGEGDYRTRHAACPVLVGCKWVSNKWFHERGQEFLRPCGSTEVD
Sequence of UniProt Q9UBD5 (Q9UBD5 whole entry, looked up): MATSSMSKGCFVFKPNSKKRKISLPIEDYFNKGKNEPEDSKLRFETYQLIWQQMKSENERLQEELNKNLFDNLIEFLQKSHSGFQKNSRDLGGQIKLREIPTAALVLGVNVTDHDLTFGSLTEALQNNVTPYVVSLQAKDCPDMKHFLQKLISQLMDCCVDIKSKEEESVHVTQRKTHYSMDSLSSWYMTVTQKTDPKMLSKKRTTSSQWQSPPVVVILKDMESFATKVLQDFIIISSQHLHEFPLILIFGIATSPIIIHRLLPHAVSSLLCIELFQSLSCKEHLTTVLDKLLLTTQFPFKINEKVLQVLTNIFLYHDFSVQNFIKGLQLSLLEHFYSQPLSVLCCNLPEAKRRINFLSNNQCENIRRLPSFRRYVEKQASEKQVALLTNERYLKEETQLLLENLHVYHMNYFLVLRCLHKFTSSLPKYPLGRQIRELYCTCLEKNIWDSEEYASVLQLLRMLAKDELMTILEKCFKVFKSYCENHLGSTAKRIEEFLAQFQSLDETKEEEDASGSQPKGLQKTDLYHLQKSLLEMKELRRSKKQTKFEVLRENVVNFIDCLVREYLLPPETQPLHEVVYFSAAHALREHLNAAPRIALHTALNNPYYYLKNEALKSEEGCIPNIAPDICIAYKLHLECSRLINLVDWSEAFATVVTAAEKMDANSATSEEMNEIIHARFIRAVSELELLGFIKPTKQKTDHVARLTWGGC
Sequence of UniProt Q6P1R3 (Q6P1R3 whole entry, looked up): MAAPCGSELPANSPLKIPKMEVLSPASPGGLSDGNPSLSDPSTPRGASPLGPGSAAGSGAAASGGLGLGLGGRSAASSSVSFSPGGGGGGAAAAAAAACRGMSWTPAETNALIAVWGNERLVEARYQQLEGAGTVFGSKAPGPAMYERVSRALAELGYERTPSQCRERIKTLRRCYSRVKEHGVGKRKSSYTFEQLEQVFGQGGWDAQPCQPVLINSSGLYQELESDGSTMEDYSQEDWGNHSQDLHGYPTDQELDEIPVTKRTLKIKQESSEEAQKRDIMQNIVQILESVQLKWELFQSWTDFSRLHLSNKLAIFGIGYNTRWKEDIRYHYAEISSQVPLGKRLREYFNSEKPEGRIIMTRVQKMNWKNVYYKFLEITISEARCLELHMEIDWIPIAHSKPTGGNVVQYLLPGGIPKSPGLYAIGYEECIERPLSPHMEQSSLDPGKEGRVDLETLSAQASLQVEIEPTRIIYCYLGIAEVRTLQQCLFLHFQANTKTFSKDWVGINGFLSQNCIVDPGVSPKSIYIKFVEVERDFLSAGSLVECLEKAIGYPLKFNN
Sequence of UniProt Q5VVJ2 (Q5VVJ2 whole entry, looked up): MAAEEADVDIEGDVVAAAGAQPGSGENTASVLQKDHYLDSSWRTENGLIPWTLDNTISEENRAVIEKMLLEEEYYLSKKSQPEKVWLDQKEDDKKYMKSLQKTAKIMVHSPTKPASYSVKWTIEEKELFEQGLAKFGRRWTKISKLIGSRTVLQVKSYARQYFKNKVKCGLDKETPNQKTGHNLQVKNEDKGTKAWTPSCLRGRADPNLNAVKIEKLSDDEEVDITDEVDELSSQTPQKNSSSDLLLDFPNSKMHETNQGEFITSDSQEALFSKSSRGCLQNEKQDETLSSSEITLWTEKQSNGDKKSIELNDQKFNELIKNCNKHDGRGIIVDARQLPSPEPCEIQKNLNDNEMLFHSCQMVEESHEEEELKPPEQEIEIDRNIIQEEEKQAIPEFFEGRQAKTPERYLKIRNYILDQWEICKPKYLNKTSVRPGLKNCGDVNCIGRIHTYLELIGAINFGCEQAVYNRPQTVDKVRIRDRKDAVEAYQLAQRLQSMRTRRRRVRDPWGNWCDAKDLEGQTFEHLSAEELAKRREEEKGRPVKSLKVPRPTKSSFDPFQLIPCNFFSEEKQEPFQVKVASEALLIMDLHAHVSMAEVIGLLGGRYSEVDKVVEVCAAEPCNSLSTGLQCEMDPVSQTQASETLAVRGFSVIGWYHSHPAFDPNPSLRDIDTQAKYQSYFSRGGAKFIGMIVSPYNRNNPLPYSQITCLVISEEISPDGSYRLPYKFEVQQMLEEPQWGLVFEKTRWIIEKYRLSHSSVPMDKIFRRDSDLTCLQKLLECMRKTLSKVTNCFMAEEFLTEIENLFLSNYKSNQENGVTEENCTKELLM
Sequence of UniProt P17568 (P17568 whole entry, looked up): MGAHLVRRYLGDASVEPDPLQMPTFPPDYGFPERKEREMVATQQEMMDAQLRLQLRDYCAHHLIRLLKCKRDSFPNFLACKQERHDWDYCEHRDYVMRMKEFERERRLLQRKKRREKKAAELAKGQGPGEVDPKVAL
Sequence of UniProt Q8WZ82 (Q8WZ82 whole entry, looked up): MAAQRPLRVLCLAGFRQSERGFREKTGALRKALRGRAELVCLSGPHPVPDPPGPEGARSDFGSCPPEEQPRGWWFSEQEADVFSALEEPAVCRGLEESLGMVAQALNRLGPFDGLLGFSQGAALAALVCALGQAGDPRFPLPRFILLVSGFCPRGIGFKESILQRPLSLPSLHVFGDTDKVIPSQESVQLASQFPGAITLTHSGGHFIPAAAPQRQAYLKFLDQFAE

| Target | log2 fold change [1] | log2 fold change [2] | log2 fold change [3] | log2 fold change [4] | log2 fold change (entinostat) | log2 fold change (vorinostat) | log2 fold change (silmitasertib) | log2 fold change [5] | log2 fold change (citarinostat) | log2 fold change [6] |
| --- | --- | --- | --- | --- | --- | --- | --- | --- | --- | --- |
| NUMBL (UniProt Q9Y6R0) | -0.101 | 0.016 | -0.154 | 0.002 | 0.01 | 0.078 | -0.037 | 0.016 | – | – |
| NPM3 (UniProt O75607) | 0.029 | 0.02 | 0.216 | 0.017 | -0.019 | -0.023 | 0.137 | – | -0.059 | -0.101 |
| OPHN1 (UniProt O60890) | 0.073 | -0.134 | -0.056 | – | -0.084 | 0.128 | 0.031 | -0.046 | 0.021 | 0.094 |
| MYH16 (UniProt Q9H6N6) | 0.467 | 0.051 | -0.057 | 0.051 | 0.289 | 0.291 | -0.044 | – | – | – |
| MRFAP1 (UniProt Q9Y605) | 0.134 | 0.01 | 0.021 | -0.082 | 0.014 | 0.15 | -0.019 | – | 0.133 | -0.028 |
| NOB1 (UniProt Q9ULX3) | -0.032 | 0.002 | -0.041 | -0.021 | 0.047 | 0.093 | -0.096 | 0.062 | -0.003 | 0.038 |
| NIPSNAP2 (UniProt C9J7B1) | -0.009 | 0.175 | -0.017 | – | 0.148 | – | 0.019 | – | – | – |
| NME7 (UniProt Q9Y5B8) | 0.159 | -0.13 | -0.184 | 0.057 | 0.159 | 0.145 | 0.071 | 0.05 | 0.03 | 0.186 |
| NDUFB7 (UniProt P17568) | 0.039 | -0.015 | -0.02 | 0.055 | -0.013 | -0.037 | 0 | -0.094 | 0.029 | 0.009 |
| NAA11 (UniProt Q9BSU3) | 0.139 | -0.048 | -0.072 | 0.167 | 0.375 (active) | – | -0.001 | -0.064 | -0.05 | -0.022 |
| NCK1 (UniProt P16333) | -0.118 | -0.247 | -0.056 | -0.112 | 0.085 | – | 0.077 | -0.194 | – | – |
| MPHOSPH8 isoform 2 (UniProt Q99549) | 0.257 | 0.004 | 0.161 | -0.018 | -0.191 | – | -0.083 | 0.189 | – | – |
| MT-ATP6 (UniProt P00846) | -0.003 | -0.007 | 0.197 | 0.081 | -0.018 | -0.007 | -0.005 | 0.037 | 0.097 | -0.04 |
| PACRGL (UniProt Q8N7B6) | 0.055 | – | – | – | -0.116 | – | – | – | – | – |
| MSANTD2 (UniProt Q6P1R3) | -0.041 | – | – | -0.065 | -0.184 | – | – | 0.004 | -0.124 | 0.16 |
| ORC3 (UniProt Q9UBD5) | – | 0.067 | – | – | – | – | – | – | 0.032 | -0.195 |
| MOB3B (UniProt Q86TA1) | – | -0.082 | -0.288 | -0.021 | – | -0.049 | -0.023 | – | – | – |
| P4HA2 (UniProt O15460) | -0.034 | – | -0.129 | 0.063 | -0.104 | -0.047 | 0.025 | 0.201 | -0.019 | -0.021 |
| NEU3 isoform 2 (UniProt Q9UQ49) | 0.112 | – | – | – | -0.071 | – | – | – | – | – |
| OVCA2 (UniProt Q8WZ82) | – | -0.067 | 0.03 | – | – | 0.08 | 0.206 | – | -0.085 | 0.08 |
| MYSM1 (UniProt Q5VVJ2) | -0.205 | – | – | – | 0.237 | – | – | – | 0.564 | 0.174 |
| NA (UniProt J3KR12) | – | – | -0.292 | – | – | – | -0.108 | 0.427 | – | – |
